Laboratory results published in PubChem BioAssay (NCATS).
Records with an inconclusive call do not appear. Where a call stands in place of a potency, no number is given. Calls of active or inactive are those of the source. The call rests on the fitted dose curve; in most records, active means well fitted inhibition curve with a large enough effect; inconclusive means small, poorly fitted or top-dose-only effect; inactive means no such curve, though single readings can be large or run the other way.

Target: Papain (Carica papaya) (UniProt P00784)
Sequence (P00784 whole entry, looked up): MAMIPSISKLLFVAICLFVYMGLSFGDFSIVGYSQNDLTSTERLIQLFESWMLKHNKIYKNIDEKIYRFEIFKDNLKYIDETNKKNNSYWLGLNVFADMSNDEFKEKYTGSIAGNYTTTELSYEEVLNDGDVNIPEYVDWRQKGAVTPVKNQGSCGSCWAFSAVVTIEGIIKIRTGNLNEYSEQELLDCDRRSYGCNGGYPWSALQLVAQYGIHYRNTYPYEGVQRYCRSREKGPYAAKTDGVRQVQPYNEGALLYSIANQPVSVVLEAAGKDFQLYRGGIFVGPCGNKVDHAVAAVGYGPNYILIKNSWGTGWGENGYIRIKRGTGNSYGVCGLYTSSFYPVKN
Assay: Primary qHTS assay for inhibitors of the protease papain (AID 1645873);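 further: papain turnover of Z-FR-AMC read as the AMC fluorescence gain over 10 min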
Conditions: papain Z-FR-AMC cleavage, AMC fluorescence; series mostly up to 49.8 µM
Potency means the concentration at half of the fitted maximal effect.

SMILES	Potency
CCCN(CCC)[C@H]1CCc2c(F)ccc(O)c2C1	inactive
O=C(NC1CN2CCC1CC2)c1cc2ccoc2cn1 (stereo not drawn)	inactive
O=[N+]([O-])c1ccc2nc(N3CCNCC3)ccc2c1	inactive
NC(N)=NOCC[C@H](N)C(=O)O	inactive
Cc1[nH]c2ccc(O)cc2c1CCN	inactive
N[C@@H](Cn1oc(=O)[nH]c1=O)C(=O)O	inactive
Cc1cc([C@@H]2CCCN2C)on1	inactive
CCCN(CCC)CCc1ccc(O)c(O)c1	inactive
CC(N)Cc1c[nH]c2ccc(O)cc12 (stereo not drawn)	inactive
COc1ccc2c(c1O)-c1cccc3c1[C@@H](C2)N(C)CC3	inactive
O=c1ccc2[nH]cc(C3=CCNCC3)c2[nH]1	25.1 µM (active)
NC(=O)c1cc(N2CC2)c([N+](=O)[O-])cc1[N+](=O)[O-]	inactive
C[N+](C)(C)CCOC(=O)CBr	inactive
COc1ccc(CNC(=O)/C=C/c2ccc3[nH]cc(CCN(C)C)c3c2)cc1	inactive
Nc1cc2c(ncn2CCOCP(=O)(O)O)c(=O)[nH]1	inactive
CC(C)NP(=O)(NC(C)C)OP(=O)(NC(C)C)NC(C)C	inactive
CC(=O)NBr	inactive
CC(N)c1cccc(Cl)c1Cl (stereo not drawn)	inactive
O=[N+]([O-])/C=C/c1ccc2c(c1)OCO2	inactive

SMILES	Potency
Ic1ccccc1CNC1C2CCN(CC2)C1C(c1ccccc1)c1ccccc1 (stereo not drawn)	inactive
C=CCN1CCC23c4c5ccc(O)c4O[C@H]2C(=O)CC[C@@]3(O)C1C5 (stereo partly drawn)	inactive
N#CCCN	inactive
CCCn1c(=O)c2[nH]c(C3CCCC3)nc2n(CCCOC(=O)c2ccc(S(=O)(=O)F)cc2)c1=O	inactive
C[C@H]1C2Cc3ccc(O)cc3[C@@]1(C)CCN2CC1CC1	inactive
NC(C(=O)O)c1cc(=O)[nH]o1 (stereo not drawn)	inactive
N[C@@]1(C(=O)O)CC[C@@H](C(=O)O)C1	inactive
C[C@H](Cc1ccc2c(c1)OC(C(=O)O)(C(=O)O)O2)NC[C@H](O)c1cccc(Cl)c1	inactive
CCCN(CCC)C1CCc2cccc(O)c2C1 (stereo not drawn)	inactive
CCOC(=O)c1ncn2c1[C@@H]1CCCN1C(=O)c1cc(OC)ccc1-2	inactive
COC(=O)N1CCN(C(=O)Cc2ccc(Cl)c(Cl)c2)C(CN2CCCC2)C1 (stereo not drawn)	inactive
CCCN1CCC[C@@H](c2cccc(O)c2)C1	inactive
OCc1cnc[nH]1	inactive
CP(=O)(O)C1=CCNCC1	inactive
Nc1ccc(CCN2CCN(c3cccc(C(F)(F)F)c3)CC2)cc1	inactive
Cc1sc2ccccc2c1CC1=NCCN1	28.2 µM (active)
Clc1ccc(N2CC3CCC(C2)N3)nn1	inactive
NCC(O)c1cc(O)c(O)cc1F (stereo not drawn)	inactive
CCCN1CCc2cc(O)cc3c2[C@H]1Cc1ccc(O)c(O)c1-3	inactive
